These results are taken from PubChem BioAssay AID1259343 (VanderVen Lab, College of Veterinary Medicine, Cornell …, 2017).

Out of some 6,200 compounds screened, about 2,900 (47%) were called active. So high a share suggests a set chosen from earlier hits. The list shows a part of the results. Unmarked numbers belong to inactive results. Cut-off read from the data, not from the text of the source: active = inhibition above about 50%; inactive = the rest.

A short description of the experiment: Mycobacterium tuberculosis growth inhibition, primary screen (AID 1259343). As to conditions: inhibition: at 10 µM, active compounds read high; outcome: 10 uM.
Consider `CN(Cc1cccc(C(F)(F)F)c1)C(=O)c1cn(Cc2ccccc2Cl)nn1`, for which the inhibition was 20.9%.
On to `CCOc1ccc(-c2nc(CN3N=NC4C(=O)N(c5ccc(C)c(Cl)c5)C(=O)C43)c(C)o2)cc1` (stereo unspecified), for which the inhibition was 20.2%.
Consider `Cc1cc(=O)[nH]c(-n2nc(-c3cccs3)cc2NC(=O)c2c(F)cccc2Cl)n1`, for which the inhibition is 99.6% (active).
On to `CC(C)N1CCN(Cc2ccc(C#CC(C)(C)O)s2)CC1CCO` (stereo unspecified), for which the inhibition is 77.8% (active).
For `CN(Cc1ccc2nonc2c1)c1nccc(CCC(F)(F)F)n1`, the inhibition was 31.6%.
For the compound `O=C(O)CCN(CCc1ccccc1)c1nc(-c2ccc(Cl)cc2)nc2ccccc12`, the inhibition is 24.8%.
For the compound `COc1ccc(-c2noc(COc3cccc4c3OCCO4)n2)cc1`, the inhibition is 51.6% (active).
With `Cn1nnnc1SCC(=O)Nc1ccc2oc3ccccc3c2c1` the figure was 36.7%; with `Cc1nn2c(NCCN3CCOCC3)cc(-c3ccccc3)nc2c1-c1ccccc1`, 48.5%.
As to `CCOc1ccc(Nc2cncc(Cl)n2)cc1`, the inhibition is 72.5% (active).
With `O=C(Nc1cccc(-c2cccc(F)c2)c1)C1CCN(CC2CCOC2)CC1` (stereo unspecified) the figure was 19.5%; with `CCCCC(CC)CN=C(N)NC(N)=NCCCCCCN=C(N)NC(N)=NCC(CC)CCCC` (stereo unspecified), 94.5% (active); with `C=CC[C@@H]1CC=C[C@@H](C)N1C(=O)c1cc(COc2ccc3sc(C)nc3c2)on1`, -45.8%.
For the compound `Brc1cc2c(cc1CSc1nnc(-c3ccccc3)o1)OCO2`, the inhibition is -11.5%.
For `COc1cccc(C2c3c(oc4cc(C)c(C)cc4c3=O)C(=O)N2c2nccs2)c1OC` (stereo unspecified), the inhibition was -18.6%.
In the case of `CC1Cc2ccccc2N1Sc1ccc([N+](=O)[O-])cc1` (stereo unspecified), the inhibition was 58.6% (active).
For `Cc1cc(NC(=O)c2ccccc2C)n(-c2nc(C)c(C)c(=O)[nH]2)n1`, the inhibition was -21.7%.
Under `CCOC(=O)c1nn(-c2ccccc2)c(=O)c2c(NC(=O)CCCCl)scc12` stands 61.2% (active); under `CC(C)(C)c1ccccc1NS(=O)(=O)c1ccc(Cl)s1`, 23.7%.
Turning to `O=C(O)c1cc(-c2cccc(F)c2)n2nc(-c3ccccc3)cc2n1`, the inhibition was 34.3%.
In the case of `CN=c1scc(-c2ccco2)n1N=Cc1c(O)ccc2ccccc12`, the inhibition is 54.4% (active).
As to `COc1ccc(C(=O)NC2CC(C)(C)Cc3occc32)cc1` (stereo unspecified), the inhibition was -1.78%.
Turning to `CC(C)C(C)CNC(=O)N1CCN(c2ccc(Cl)cn2)CC1` (stereo unspecified), the inhibition is 63.1% (active).
Under `Cc1cc2oc(NC(=O)c3ccc(=O)n(C)c3)nc2c(C)c1Cl` stands -2.23%; under `N#Cc1cccc(COc2ccc(NC(=O)C3CCCO3)cc2F)c1` (stereo unspecified), 91.9% (active).
`COc1cc(C(=O)N2CCOC(COc3ccc(C)cc3)C2)cc(Cl)n1` (stereo unspecified): the inhibition is 29.3%.
With `Cc1ccc(C)c(-c2cc(C(=O)NCCC(=O)NCc3ccc(F)cc3)no2)c1`, the inhibition was 71.3% (active).
Under `O=[N+]([O-])c1ccc(Oc2ccc(-c3ccccc3)cc2)cc1` stands -41%; under `Cc1ccc(NC2=C(Cl)C(=O)N(CC(C)C)C2=O)cc1`, 73.8% (active); under `Cc1csc(C(C#N)C(=O)CSc2nnc(NC3CC3)s2)n1` (stereo unspecified), 28.8%.
As for `Fc1ccccc1CN1CCCC2(CCN(C3CCN(CCc4ccccc4)CC3)C2)C1` (stereo unspecified), the inhibition is 13.5%.
For the compound `Clc1ccc(-c2csc(NCC3CCCO3)n2)c(Cl)c1` (stereo unspecified), the inhibition was 77.3% (active).
With `Cc1ccc(Cl)cc1NCc1cnc(Cl)s1` the figure was 26.4%; with `S=c1[nH]cnc2sc3c(c12)CCCC3`, 93.9% (active); with `CCCc1cc(N2CCCC2)n2nc3nc(C)cc(C)c3c2n1`, 22%.
With `O=S(=O)(Nc1cccc(C2OCC(COc3ccc(Cl)cc3)O2)c1)c1ccccc1` (stereo unspecified) the figure was -0.13%; with `COc1ccccc1N1CCN(Cn2nc(C3COc4ccccc4O3)oc2=S)CC1` (stereo unspecified), 49.9%; with `Cc1cc(=O)[nH]c(-n2nc(C)cc2NC(=O)C2CCCC2)n1`, 98.1% (active).
On to `COc1ccc(-n2ccnc(SCc3ccc(F)cc3)c2=O)cc1`, for which the inhibition is 76.6% (active).
Under `Cc1cccc2c(=O)[nH]c(Cn3nnn(-c4cccs4)c3=O)nc12` stands -0.78%; under `C=C=C/C=C/C=C\Oc1ccc(CO)cc1O/C=C\C=C\C=C=C`, 88.7% (active); under `COc1ccc2cc(C=C3COc4ccccc4C3=O)ccc2c1`, -0.42%.
With `CC(C)c1ccc2[nH]c3c(c2c1)CCC/C3=N\N=C/c1ccncc1` the figure was 78.2% (active); with `CN(CCC1CCCCO1)c1nncc(-c2ccccc2)n1` (stereo unspecified), 52.4% (active); with `O=[N+]([O-])c1ccc(C=NN(c2ccccc2)c2ccccc2)o1`, 47.1%.
Regarding `COc1cccc(-c2nc3ccc(-c4cccc(Cl)c4)cn3c2CN2CCNCC2)c1`, the inhibition is 23.2%.
In the case of `COc1ccc(NC(=O)C(C)CS(=O)(=O)c2ccc(Br)cc2)cc1F` (stereo unspecified), the inhibition is 61.1% (active).
Turning to `CCc1c(C)nc(-n2nc(C)cc2NC(=O)c2cccs2)[nH]c1=O`, the inhibition is 101% (active).
Regarding `Cc1cc(C)c(-c2nc(NC(=O)C3=COCCO3)sc2C)cc1C`, the inhibition is 11.4%.
Consider `Cc1cc(=O)n2[nH]c(C(F)(F)F)c(-c3ccc(Cl)cc3)c2n1`, for which the inhibition was 61.6% (active).
Consider `COc1c(Br)cc(Cl)cc1NCc1c(C)noc1C`, for which the inhibition was 14%.
Turning to `COc1cccc(COc2coc(CN3CCCN(S(=O)(=O)c4ccc(OC(F)(F)F)cc4)CC3)cc2=O)c1`, the inhibition was 10.6%.
Regarding `CC1CCC(N(C)C(=O)NCc2ncc(-c3ccccc3)o2)CC1` (stereo unspecified), the inhibition was 76.1% (active).
`CSc1ccccc1OCc1cc(C(=O)N(C)Cc2ccc(F)cc2)no1`: the inhibition is 15.7%.
Consider `O=S(=O)(NCCc1cccc(Cl)c1)N1CCCCCC1`, for which the inhibition was 21.7%.
Under `Cc1ccc(SCC(=O)N2CCN(Cc3ccccc3)C2=O)cc1` stands 20.7%; under `COc1ccc(OCCN2C(=O)CN(/C=C/c3ccccc3)C2=O)cc1`, -5.21%.
Regarding `Oc1ccc(Br)cc1C=Nn1cc(-c2ccccc2)[nH]c1=S`, the inhibition is 25.5%.
Regarding `Cc1cccc(C(=O)Nc2cc(C3CC3)nn2-c2nc(C)cc(=O)[nH]2)c1`, the inhibition is 100% (active).
As to `COc1cc(NC(=O)CNCCN2CCOC2=O)ccc1Cl`, the inhibition was 55.3% (active).
As to `Cc1ccc(C(=O)Nc2ccccc2SCC(F)(F)F)cc1`, the inhibition was 45.2%.
In the case of `NC(CC1CCCC1)c1ccc(Oc2ccccc2)cc1` (stereo unspecified), the inhibition is 79.5% (active).
On to `C=C(C)CN=c1scc(C)n1N=Cc1sccc1C`, for which the inhibition was 21.6%.
Take `Cc1cc2cccc(C(=O)N3CCN4CCN(C)C(=O)C4C3)c2o1` (stereo unspecified): the inhibition was 0.8%.
As to `COc1ccc(Cn2c(C3CCCCC3)nc3oc4ccccc4c(=O)c3c2=O)cc1`, the inhibition is -20.8%.
On to `O=C1c2ccccc2-c2nn(CN3CCN(c4ccccc4)CC3)c3cccc1c23`, for which the inhibition is 31.3%.
Under `O=C(Cn1nnc([N+](=O)[O-])n1)c1cccs1` stands 98.8% (active); under `Cc1ccccc1CON=Cc1cccc([N+](=O)[O-])c1`, 54.1% (active); under `CC(=O)c1ccc(OCC(=O)NC(C)c2ccc(CC(C)C)cc2)cc1` (stereo unspecified), 46.8%.
Regarding `COc1ccc(-c2nnc(C(C)Nc3cccc4c3CCCC4)o2)cc1` (stereo unspecified), the inhibition is 67.9% (active).
`CCOC(=O)C(=O)N1CCC(c2nc(-c3ccc(F)c(F)c3)no2)CC1`: the inhibition was 75.8% (active).
With `CCNC(=S)n1ncc(C(=O)OCC)c1N` the figure was -17%.
Under `O=C(Nc1cccc(-c2cccc(Cl)c2)c1)C1CCN(C(=O)C2CC=CCC2)CC1` (stereo unspecified) stands 81.6% (active).
For the compound `CCCC1=NN(c2nc3ccccc3s2)C(=O)C1C(C)=Nc1ccc(C(=O)OCC)cc1` (stereo unspecified), the inhibition was 98.8% (active).
Turning to `Cc1ccc(-c2nc(C)sc2CC(=O)NC(C)C2CC2)cc1` (stereo unspecified), the inhibition was 33.3%.
In the case of `Cc1ccc(Cn2nc(-c3ccccc3)ccc2=O)cc1`, the inhibition was 70.6% (active).
With `Fc1cccc2sc(Nc3nnc(-c4cccs4)o3)nc12` the figure was 101% (active).
With `COC(=O)c1ccc(-c2noc(CN3CCC(C(O)c4cccs4)CC3)n2)cc1` (stereo unspecified), the inhibition is 16.3%.
Under `O=C(Nc1ccccn1)C1CCN(c2cccc(C(F)(F)F)n2)CC1` stands 92.4% (active); under `CCc1cc(=O)[nH]c(-n2nc(C)cc2NC(=O)C2CC(=O)N(c3ccc(C)c(C)c3)C2)n1` (stereo unspecified), 101% (active); under `COc1ccc(NC(=O)CSc2nnc3ccccn23)c(OC)c1`, 81.5% (active).
Regarding `O=c1[nH]c2c(Br)c(Br)c(Cl)cc2o1`, the inhibition result was “inactive”.
Take `Cc1cc(C(=S)N=P(N(C)C)(N(C)C)N(C)C)c(C)n1-c1ccccc1`: the inhibition was 98.9% (active).
With `CCOc1ccc(Br)c(C=Nc2ccc3oc(=O)ccc3c2)c1O`, the inhibition was 81.3% (active).
With `COc1ccccc1/C=C/CN1CCCC(CCC(=O)Nc2cc(Cl)ccc2OC)C1` (stereo unspecified) the figure was 14.3%; with `CCN(CC)CCN1CCN(c2ccnc3c(-c4cc(C(F)(F)F)cc(C(F)(F)F)c4)cnn23)CC1`, 37.6%; with `COc1ccccc1C(=O)Nc1cc(C)nn1-c1nc(C)cc(=O)[nH]1`, 99.4% (active).
Consider `O=C(NC1CCCC1)c1occc1COc1ccccc1`, for which the inhibition is 60.1% (active).
As for `COc1cccc(OCCN2CCN(c3ncnc4sc5c(c34)CCCC5)CC2)c1`, the inhibition is 36.6%.
Under `S=c1[nH]nc(-c2cccc(Br)c2)o1` stands 62.1% (active).
For `O[C@@H]1CNCC[C@H]1CNCc1cccc(Oc2cccc(C(F)(F)F)c2)c1`, the inhibition is 9.4%.
In the case of `O=S(=O)(C1=Cc2ccccc2CC1)N1CCC2CCCCC2C1` (stereo unspecified), the inhibition was 21.1%.
Turning to `CCc1csc(Cn2cc(C(C)c3ccccc3)nn2)n1` (stereo unspecified), the inhibition was -13.5%.
Take `Cc1cccc(-c2nnc(C(C)Oc3ccccc3C#N)o2)c1` (stereo unspecified): the inhibition was 23.4%.
With `O=C(CC[N+](=O)[O-])OC[C@H]1O[C@@H](O)[C@H](OC(=O)CC[N+](=O)[O-])[C@@H](OC(=O)CC[N+](=O)[O-])[C@@H]1OC(=O)CC[N+](=O)[O-]` the figure was 82.8% (active); with `CCc1ccc(C(O)c2ncc(-c3ccc(C)cc3)[nH]2)cc1` (stereo unspecified), 1.21%.
With `COc1cc(OC)nc(Nc2nc(C(N)Cc3ccc(F)cc3)cs2)n1` (stereo unspecified) the figure was 71.1% (active); with `OC(c1ccc(Cl)c(Cl)c1)c1ncc(-c2cccc(F)c2)[nH]1` (stereo unspecified), 23.7%.
`O=C(O)c1cnc(/C=C/c2cc(Br)cs2)s1`: the inhibition was -34.7%.
Consider `CN(Cc1ccc(F)cc1)c1ccc(-c2nc(C3CC3)no2)cn1`, for which the inhibition is 27.2%.
With `CCn1cnc2cc(-c3ccc(Cl)cc3)sc2c1=O`, the inhibition was 29.3%.

By inhibition is commonly meant the drop in the measured response relative to a control, in per cent.
